A short description of this assay: qHTS Assay for Lipid Storage Modulators (AID 1519). For activity change, negative = inhibition: % is set by controls: 0 for no effect and ±100 for the full control effect. Conditions: Drosophila S3 cells, BODIPY lipid droplet/cell ratio, laser cytometry, cells loaded with oleic acid. The text has this: NIH Molecular Libraries Probe Production Centers Network [MLPCN]
NIH Chemical Genomics Center [NCGC]
Assay Submitter (PI): Beller, Mathias; Max-Planck-Institut fur Biophysikalische Chemie
NCGC Assay Overview: Storing lipids as a reservoir for energy or the anabolism of elementary metabolites is a common feature of probably all cells and is conserved from bacteria to humans. The universal cellular lipid storage organelle is the so-called lipid storage droplet (LD). Although ubiquitous, LDs share a simple structure composed of a hydrophobic core that harbors the storage lipids, which is shielded by a droplet-specific phospholipid monolayer to which proteins are attached. The current model of LD biogenesis involves an incorporation of the lipid core into the membrane leaflets of the endoplasmic reticulum (ER) followed by a subsequent budding-like maturation of a LD, which ultimately pinches off. Once released, LD volume can increase by localized lipogenesis or fusion of existing droplets. Storage lipids are re-mobilized enzymatically by lipase activity. Lipase regulation in the adipocyte is heavily studied and involves multiple components including catecholamine signaling, the LD-associated proteins Perilipin and comparative gene identification-58 (CGI-58) and at least two lipases named hormone sensitive lipase (HSL) and adipocyte triglyceride lipase (ATGL). LD regulation outside of the adipocyte is poorly understood and only few components are known. However, there is an urgent need to learn more about ectopic fat depots as mislocalized storage of lipids, for example in the liver or muscle, is an eminent health problem associated with insulin resistance or the metabolic syndrome. We developed a laser-scanning cytometer assay to enable 1,536-well screening and combined the results of the small molecules screen with an RNAi database based on lipid storage.
NCGC Assay Protocol Summary:
We dispensed 4 uL of cells at 1.25 x 10^6 cells/mL into LoBase Aurora COC 1,536-well plates (black walled, clear bottom) with a bottle-valve solenoid-based dispenser (Aurora) to obtain 5,000 cells/well. Triacsin C (Sigma-Aldrich T-4540), an inhibitor of long-chain fatty acyl CoA synthetase that blocks synthesis of triglycerides, was used as a positive control for lipid under-storage. A total of 23 nL of compound solution of different concentrations were transferred to the assay plates using a Kalypsys pin tool equipped with a 1,536-pin array containing 10-nL slotted pins (FP1S10, 0.457-mm diameter, 50.8 mm long; V&P Scientific). One microliter of oleic acid (400 uM) was added, and the plate was lidded with stainless steel rubber gasket lined lids containing pinholes. […] Fluorescence was detected by excitation of the fluorophores with a 488-nm laser on an Acumen Explorer (TTP Lab Tech). The total intensity in channel 1 (500-530 nm) reflected lipid droplet accumulation. […] The ratio of the total intensity in PMT channel 1 over total intensity of channel 3 was also calculated. Percent activity was computed relative to an internal control (100% inhibited lipid droplet deposition due to the presence of 20 uM Triacsin C), which was added to 32 wells/plate.
A general note: Quantitative high-throughput screening tests each substance at several concentrations.

Where [1] appears, read: measured here: cell count channel max response.
Where [2] appears, read: measured here: lipid channel max response.

The structures appear in SMILES notation. Values joined by “and” are separate entries in the source; they are usually repeats but may differ in a detail not shown here. Equal entries are not always repeated. Results filed as inconclusive are left out. Active and inactive are the calls of the source. Calls come from the whole dose curve.

Consider `C[C@@H]1O[C@H](O[C@@H]2CC[C@@]3(C=O)[C@H]4CC[C@@]5(C)[C@@H](C6=CC(=O)OC6)CC[C@@]5(O)[C@@H]4CC[C@]3(O)C2)C[C@H](O)[C@@H]1O`, for which, for the setting “at 25.7 µM (top of the series)”, the activity change, negative = inhibition is -0.93% (inactive). Further, the max response under setting [1] was -14.4% and the max response under setting [2] is -15.6%.
In the same order, the values of `CCN1C[C@@]2(COC)[C@H]3[C@@H](OC)[C@H]4C1[C@@]3([C@H](OC)C[C@@H]2O)[C@H]1C[C@@]2(O)[C@@H](OC(=O)c3ccccc3)[C@@H]1[C@@]4(OC(C)=O)[C@H](O)[C@@H]2OC` are -1.64% (inactive), -0.297% and -0.649%.
On the same counts, the results for `COc1ccc2c(c1OC)CN1CCc3cc4c(cc3[C@H]1C2)OCO4` are -2.73% (inactive), -16.8% and -19%.
On the same counts, the results for `Clc1ccc(CO[C@@H](Cn2ccnc2)c2ccc(Cl)cc2Cl)cc1` are -6.08% (inactive), -18.5% and -19.5%.
In the case of `CC(=O)O[C@H]1C[C@@H](O[C@@H]2[C@H](C)O[C@H](O[C@@H]3[C@H](C)O[C@H](O[C@@H]4CC[C@@]5(C)[C@@H](CC[C@]6(C)[C@]5(C)C[C@H](O)[C@]5(C)[C@@H](C7=CC(=O)OC7)CC[C@@]56O)C4)C[C@@H]3O)C[C@@H]2O)O[C@@H](C)[C@H]1O[C@H]1O[C@@H](CO)[C@@H](O)[C@@H](O)[C@@H]1O`, the activity change, negative = inhibition (at 25.7 µM (top of the series)) is -1.77% (inactive). Besides, the max response is, setting by setting: under setting [1], -6.91%; under setting [2], -8.38%.
In the same order, the values of `CCN1C[C@@]2(COC)CC[C@H](O)[C@@]34[C@@H]2C[C@@H]([C@@H]13)[C@]1(O)C[C@@H](OC)C2C[C@H]4[C@H]1[C@H]2OC(C)=O` are 2.15% (inactive), -6.46% and -5.05%.
Turning to `NC(CO)Cc1ccccc1` (configuration not stated), the activity change, negative = inhibition (at 57.5 µM (top of the series)) is 8.6% (inactive). Also, the max response came out at 17.3% under setting [1] and 29% under setting [2].
In the same order, the values of `COCC(=O)N1CCC2(CCCN(Cc3ccncc3)C2)CC1` are 5.89% (inactive), 12.2% and 21.3%.
Take `CC[C@@H]1CN2CC[C@@H]1C[C@H]2[C@H](O)c1ccnc2ccc(OC)cc12`: under “at 57.5 µM (top of the series)”, the activity change, negative = inhibition is -1.21% (inactive). Besides, the max response runs as follows: under setting [1], 1.88%; under setting [2], 1.41%.
As for `O=c1ccc2cc(O[C@H]3OC(CO)C(O)C(O)C3O)c(O)cc2o1` (some centres not stated), the activity change, negative = inhibition (at 57.5 µM (top of the series)) was 5.45% (inactive) and 5.34% (inactive). Besides, the max response is, setting by setting: under setting [1], 5.76% and 15.4%; under setting [2], 15.3% and 32.6%.
Take `CCCC[N+]1(C)C2CC(OC(=O)C(CO)c3ccccc3)CC1C1OC12` (configuration not stated): for the setting “at 57.5 µM (top of the series)”, the activity change, negative = inhibition is -1.49% (inactive). Further, the max response under setting [1] came out at 13.3% and the max response under setting [2] turned out to be 13.7%.
As for `O=C(CC[N+](=O)[O-])OCC1OC(O)C(OC(=O)CC[N+](=O)[O-])[C@@H](OC(=O)CC[N+](=O)[O-])C1OC(=O)CC[N+](=O)[O-]` (some centres not stated), for the setting “at 57.5 µM (top of the series)”, the activity change, negative = inhibition was 3.27% (inactive). Besides, the max response under setting [1] was 13% and the max response under setting [2] came to 17.5%.
Turning to `c1ccc(CN2CCCC3(CCNCC3)C2)cc1`, the activity change, negative = inhibition (at 57.5 µM (top of the series)) is 2.49% (inactive). Moreover, the max response amounted to 3.6% under setting [1] and 7.81% under setting [2].
In the case of `N#C/C(=C\c1ccc(O)cc1)C(=O)O`, the activity change, negative = inhibition (at 57.5 µM (top of the series)) is 4.55% (inactive). Further, the max response is, setting by setting: under setting [1], 8.92%; under setting [2], 15.9%.

The values above are taken from PubChem BioAssay (NCATS).
